This is part of a sample that, as a whole, favours compounds with a hit. Of some 83,000 tested, about 20% had one in any assay.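 Compound tested at a single concentration for 48 hours in 96-well plates; a percent growth value below 10 was scored as active.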 Unmarked numbers belong to inactive results. Calls of active or inactive are those of the source.
Tested on: OVCAR-3 ovarian
Assay: NCI-60 one-dose screen, 48 h (100 = growth as untreated, 0 = no growth, -100 = all killed)
Details: 10 µM
Method: Growth inhibition of the OVCAR-3 human tumor cell line is measured as a screen for anti-cancer activity. Cells are grown in 96 well plates and exposed to the test compound for 48 hours. Compounds are tested at a single concentration, which is 10^-5 M for most compounds. The reported endpoint is percent growth (GI% or GIPRCNT), where numbers from 0 - 100% represent growth inhibition, and numbers from -100% - 0 represent cell death. For example, a value of 40 represents 60% growth inhibition. A value of 0 means no net growth occurred over the course of the experiment. A value of -40 indicates 40% of cells at the beginning of the experiment died by the end of the experiment. A value of -100 means all cells are dead at the end of the experiment.
NCI-60 Human Tumor Cell Lines Screen was performed using the standard one-dose NCI protocol, which is described in more detail at https://dtp.cancer.gov/discovery_development/nci-60/default.htm.
Compounds with GIPRCNT values below 10 were considered active. Activity score was based on GIPRCNT using the following formula: […]
Score is 0 for GIPRCNT values of 100 or above, 50 for GIPRCNT values of 0, and 100 for GIPRCNT values of -100.

SMILES | growth
CC1(C)CNC(=O)N1 | 108%
CCNC1(NC#N)CCCCC1 | 109%
CCN(CC)CCOC(=O)c1ccc(NC(=O)Nc2cccc(Cl)c2)cc1 | 97.6%
Cc1cccc2c(Nc3ccc(NS(C)(=O)=O)cc3)c3ccc([N+](=O)[O-])cc3nc12 | -28.9% (active)
COc1ccc(C2C=C(c3ccc(Cl)c(Cl)c3)N=C3SC(C)=CN32)cc1 (stereo not given) | 95.5%
CCCCCCCCCCCCCC[n+]1ccccc1 | -51.2% (active)
COC(=O)c1c(C)nc(Nc2nc3ccccc3s2)nc1-c1ccc(Cl)cc1Cl | 92.2%
O=C(Nc1cccc(C(F)(F)F)c1)C(Cl)Cl | 107%
CC(=O)c1c(O)cc2c3c1OC(C)(C)C1CCC(C)(CC31)O2 (stereo not given) | 93.8%
C[n+]1c(/C=C/c2c[nH]c3ccccc23)ccc2ccccc21 | 68.1%
COc1ccc2nc(-c3ccccc3)cc(C(C)=O)c2c1 | 115%
O=S(=O)(NCCO)c1ccc(OCCOc2ccc(S(=O)(=O)NCCO)cc2)cc1 | 111%
O=S(=O)(NC1c2ccccc2Oc2ccccc21)c1ccccc1 | 97.6%
COc1cc2nc(Sc3sc(N)nc3C)n(-c3ccc(Oc4ccccc4)cc3)c(=O)c2cc1OC | 93.5%
COc1c(-c2c3sc(=O)[nH]c3nc3c2c(=O)[nH]n3C(C)C)cc2c(c1OC)OCO2 | 113%
CC1(CO)CCCC12OCCO2 (stereo not given) | 108%
COc1cc(C2C=C(c3ccc(Cl)c(Cl)c3)N=C3SC(C)=CN32)cc(OC)c1OC (stereo not given) | 79.8%
CCOc1nc(-c2ccccc2)cc2c(O)c(C(=O)NC(C)C)[nH]c(=O)c12 | 100%
Oc1ccc(Cn2cc3c(c2-c2ccccc2)CCc2cnoc2-3)cc1 | 107%
Cc1cc(O)c(C2=NN(c3ccc(S(N)(=O)=O)cc3)C(c3ccc(N(C)C)cc3)C2)c(C)c1Cl (stereo not given) | 80.3%

SMILES | growth
O=C(Cn1ccc(=O)[nH]c1=O)c1ccc([N+](=O)[O-])o1 | 96.9%
O=C(/C=C/c1ccc(Cl)cc1)c1ccc(Br)cc1 | 100%
O=S(=O)(O)C1(O)CCCCC1 | 103%
COc1ccc(OC)c([N+](=O)[O-])c1C=O | 101%
FC(F)(F)c1ccc(-c2ncc(-c3ccc(C(F)(F)F)cc3)c(NCc3cc(C(F)(F)F)cc(C(F)(F)F)c3)n2)cc1 | 31.9%
Cc1ccc(-c2cc(C(=O)Nc3ccc(S(=O)(=O)N4CCCCC4)cc3)[nH]n2)c(O)c1 | 55.3%
O=S(=O)(NCl)c1ccccc1 | 119%
CCOC(=O)C(=O)Cc1cccnn1 | 122%
O/N=C1\CCC2CCCCC2C1 (stereo not given) | 111%
CCCCCCCCCCCCc1ccc(C(=O)/C=C/C(=O)O)cc1 | 47%
COc1ccc(-c2nnc(N3CCN(C(=O)CN4CCN(c5ccc(Cl)cc5)CC4)CC3)nc2-c2ccc(OC)cc2)cc1 | 73.1%
COc1cc(-c2n/c(=C\c3c(O)[nH]c4ccccc34)cc3c2=Nc2ccccc2-3)cc(OC)c1OC | -16.6% (active)
O=c1oc2cc(OS(=O)(=O)C3CC3)ccc2c2c1CCCCCC2 | 68.7%
COc1ccc(-c2nc(NC(=O)CS(=O)(=O)c3ccc(F)cc3)sc2C)cc1 | 56%
COc1cc(C(=O)n2nc(N)c3c(C)cc(C)nc32)cc(OC)c1OC | 69.3%
Nc1ccccc1NC(=O)CCCCCCC(=O)Nc1ccc2c(c1)/C(=C/c1ccc[nH]1)C(=O)N2 | 29.3%
COc1cc(OC)cc(-c2ccc(-c3ccc(C(=N)N)cn3)o2)c1 | 19.4%
CCOC(=O)c1c(C(F)(F)F)n([O-])c2ccc(OC)cc2[n+]1=O | 32.9%
COc1cc(C2C=C(c3ccc(Cl)cc3)N=C3SC(C)=CN32)cc(OC)c1OC (stereo not given) | 103%
CCCCCCCCCCSC(=N)N (tested in a mixture with another compound) | 76.1%
